# The list is not random: actives were taken first. Their share in the collection is about 8.1%.
# PINK1 modulator: PINK1 expression modulation | Potency, µM (doses to about 76.6 µM), for the others: at the top dose activation (PINK1 increase), hits mostly activators | AID 624263 | 410,000 compounds, 0.2% hits | PINK1 immunofluorescence, high-content cytometry, 24 h; active = well fitted activation curve with a large enough effect; inconclusive = small, poorly fitted or top-dose-only effect; cell line not stated here; also: % of control where 0% means no effect; nearly all actives have a fitted effect of over 65% in size
#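 PINK1 protein level read as immunofluorescence by microplate cytometer in a fixed, stained stable cell line after 24 h exposure to five compound concentrations, with CCCP as control.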
# RORgamma inh: ROR gamma (mouse) transcription inhibition. P51450. Drosophila S2 Gal4-RORgamma UAS-luciferase reporter, 20 h. Potency, µM (doses to about 53.6 µM), inactives show at the highest dose activity change, negative = inhibition, hits mostly inhibitors. 310,000 compounds, 5.4% hits. AID 2551; also: % is scaled to controls: 0 for no effect and ±100 for the full control effect; nearly all actives have a fitted effect of over 60% in size
#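 Luminescence from a UAS-regulated Photinus luciferase reporter in stably transfected Drosophila Schneider cells is measured; decreased signal marks ROR gamma inhibition. Fusion expression is induced by 700 uM copper sulfate for 20 hr.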
# Epigenetic derep: derepresses silenced GFP reporter in murine cells; Potency, µM (top dose mostly 53.9 µM), inactives show top-dose GFP activation, most hits filed as activators; 280,000 compounds, 0.2% hits; murine LDR cells, GFP reporter derepression, 30 h; AID 1865; also: % of control where 0% means no effect; nearly all actives have a fitted effect of over 60% in size
#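 Reporter derepression read as number of fluorescent GFP-positive objects, 20-120 um in size, counted by laser-scanning cytometer. Mouse LDR line with an epigenetically silenced CMV-GFP locus; compound incubation 30 h, 37 C.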
# ClpP mod: qHTS Assay for Activators of ClpP | ATP-dependent Clp protease proteolytic subunit (Bacillus subtilis (strain 168)), P80244 | purified B. subtilis ClpP, FRET peptide cleavage, 20 min | 340,000 compounds, 1.9% hits | Potency, µM (series often up to 57.5 µM), inactives show at the top dose activity change, negative = active; active = well fitted falling curve with a large enough effect; inconclusive = small, poorly fitted or top-dose-only effect; inactive = no such curve, though single readings can be large or run the other way; also: the source files actives as falling curves though it sought activators and does not explain the sign; nearly all actives have a fitted effect of over 65% in size
# Target sequence (P80244 whole entry, looked up): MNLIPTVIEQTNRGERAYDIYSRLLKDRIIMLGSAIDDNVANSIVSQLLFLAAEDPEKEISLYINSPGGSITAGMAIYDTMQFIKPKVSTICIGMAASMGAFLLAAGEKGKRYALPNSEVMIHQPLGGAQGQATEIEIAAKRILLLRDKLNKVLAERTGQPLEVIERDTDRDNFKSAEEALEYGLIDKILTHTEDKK
#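 ClpP 10 microg/mL final, pH 8 Tris/KCl buffer with BSA, glycerol, Tween-20; compound pinned in; FRET-FV substrate; RT 20 min; Ex320/Em430; ΔFRET vs ADEP 5.8 microM, DMSO, no enzyme.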
# Sfp PPTase inh: blocks B. subtilis Sfp PPTase activity | 310,000 compounds, 3.5% hits | AID 1490 | Q9F4F7 | Potency, µM, for inactives: largest response in the series, negative = inhibition, hits mostly inhibitors | Biochemical Sfp PPTase activity, qHTS;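 also: the enzyme is Sfp with the accession as filed and its product quenches rhodamine fluorescence; 0% = enzyme reaction without inhibitor and -100% = no enzyme wells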
#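 After 15 min at room temperature with compound, 15 nM Sfp received 5 uM rhodamine-CoA plus 12.5 uM BHQ-2-ybbR (50 mM Hepes pH 7.6, 10 mM MgCl2). Rate came from the fluorescence difference over 30 min, ex 525/em 598 nm.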
# VP16 counter: counter-screen for ROR gamma inhibitors: Gal4-VP16 reporter; Drosophila S2 Gal4-VP16 UAS-luciferase, luminescence, 20 h; Potency, µM (highest dose often 53.6 µM), for inactives: top-dose activity, negative = inhibition, actives largely listed as inhibitors; 310,000 compounds, 3.5% hits;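 also: Gal4-VP16 expression switched on by copper sulfate through the metallothionein promoter; % is scaled to controls: 0 for no effect and ±100 for the full control effect; nearly all actives have a fitted effect of over 50% in size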
# * hit, by the source's call; u = inconclusive; x = no result shown; [ ] = another dose, or the depositor's remark. Unless noted, calls follow the shape of the dose curve; as a rule, active = well fitted curve in the direction sought with a large enough effect; inconclusive = small, poorly fitted or top-dose-only effect, or another doubt; inactive = no such curve, though single readings can be large; an effect the other way counts as inactive or inconclusive. Potency is read from the fitted curve at half-maximal effect.
SMILES,PINK1 modulator,RORgamma inh,Epigenetic derep,ClpP mod,Sfp PPTase inh,VP16 counter
COC[C@@H](O)[C@@H](OC)[C@H](OC)[C@H](Cc1c(OC)cc(OC)cc1OC)OC,x,-9%,-1%,x,20%,-2%
CCOc1ccc(CCNC(=O)CCCc2nnc3n(CC)c(=O)c4sccc4n23)cc1,1%,x,0%,-4%,x,x
O=C(NCCN1CCOCC1)c1ccc2c(c1)N(Cc1ccccc1F)C(=O)c1ccccc1S2,1%,42%,-1%,-1%,-19%,-13%[10 µM]
CCc1cccc2c(-c3ccccc3)nc(SCC(=O)Nc3ccc(OC)cc3)nc12,4%,x,4%,1%,x,x
Cc1ccc(C(=O)N/C(=C/c2ccco2)C(=O)N2CCCCC2)cc1,0%,20%,x,x,-3%,-2%
Cc1ccc(O)c(CP(=O)(c2ccccc2)c2ccccc2)c1,1%,6%,0%,-2%,4%,1%
CC(=O)N1N=C(c2ccccc2)OC1c1ccc([N+](=O)[O-])s1 (stereo not drawn),6%,13µM*,u,x,-9%,u
Cc1ccc(NC2=NCC(Cc3ccc(Br)cc3)S2)cc1 (stereo not drawn),u,13µM*,0%,x,-19%,u
Cc1[nH]c2ccc(Br)cc2c(=O)c1CN1CCCCC1,x,6%,-1%,0%,13%,1%
CC(=O)C1=C(C)NC(SCC(=O)c2ccc(F)cc2)=C(C#N)C1CC(C)C (stereo not drawn),2%,5.6µM*,-1%,-3%,14µM*,7.1µM*
O=[N+]([O-])c1cc(Br)c(Nc2ccccc2)c([N+](=O)[O-])c1,-1%,u,x,1%,-8%,13µM*
O=[N+]([O-])c1ccc2c(c1N1CCCCC1)=NC1(CCCCC1)[N+]=2[O-],1%,15%,4%,x,25µM*,-3%
COc1ccc(N(C(=O)c2ccccc2C)S(=O)(=O)c2ccc3c(c2)n(C)c(=O)n3C)cc1,-2%,x,-1%,0%,x,x
Cc1cccc(CNCCn2cc(C(=O)Nc3ccccc3)nn2)c1,-1%,x,x,x,x,x
COc1ccccc1C1CN(Cc2cccc(C)n2)Cc2ccccc2O1 (stereo not drawn),3%,x,x,x,x,x
COc1ccc2nc(SCC(=O)Nc3c(C)cccc3C)[nH]c2c1,-1%,-21%,-4%,-3%,1%,5%
O=C(NCCO)c1cn(C2CCN(Cc3c(F)cccc3Cl)CC2)nn1,1%,x,x,x,x,x
CC(C)CCOc1ccc(Oc2nc(N(C)C)nc(N(C)C)n2)nn1,0%,x,-2%,-3%,x,x
O=c1c(O)c(-c2ccc(O)c(O)c2)oc2c(OC[C@@H]3O[C@@H](O)[C@@H](O)[C@H](O)[C@H]3O)c(O)cc(O)c12,x,7%,1%,x,56µM*,-9%
COc1ccccc1-c1nn2c(=O)cc(CN3CCN(C(=O)/C=C/c4ccccc4)CC3)nc2s1,-1%,x,-2%,4%,x,x
CCN(CC)S(=O)(=O)c1ccc2c(c1)nc(CCC(=O)O)n2CC,-1%,1%,1%,x,12%,6%
Cc1cnc(-n2ncc(C(=O)N(C)C3CCOC3)c2-c2cccs2)nc1-c1ccc(F)cc1 (stereo not drawn),0%,x,x,x,x,x
CCC(=O)NC(=S)Nc1cccc(Cl)c1N1CCCCC1,22%[38.3 µM],4.5µM*,0%,1%,11%,5µM*
O=c1cc(O)n(-c2ccc(Cl)cc2)c(=S)[nH]1,-2%,u,3%,1%,50µM*,2%
c1ccc(N2CCN(c3nc(-c4ccccn4)nc4ccccc34)CC2)cc1,2%,0.28µM*,-1%,1%,-18%,1.6µM*
CC(CCc1ccco1)NC(=O)c1cc2c(-c3ccccc3F)nn(C)c2s1 (stereo not drawn),2%,u,4%,-14%,45µM*,-22%
O=C(NC(=S)Nc1ccc(N2CCCCC2)c(Cl)c1)c1ccc2c(c1)OCCO2,5%,3.2µM*,0%,0%,11%,6.3µM*
